DT40 TDP1 CPT – DT40-hTDP1 cell growth loss with CPT | chicken DT40 Tdp1-/-;hTDP1 cells + 20 nM CPT, ATP luminescence, 48 h | Potency, µM (highest dose often 46.2 µM), most hits filed as inhibitors | actives 12% (n = 420,000); further: nearly all actives have a fitted effect of over 55% in size
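Cell growth measured by CellTiter-Glo luminescence after a minimum 48 h, 37 C compound exposure with 20 nM CPT in Tdp1-knockout DT40 cells stably expressing hTDP1, seeded 400/well; qHTS titration format.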
TGFb SMAD3 inh – inhibitors of TGF-b signaling; actives 1.2% (n = 410,000); Potency, µM (top dose mostly 46.1 µM), actives largely listed as inhibitors; AID 588855; HepG2 CAGA-GFP TGF-b/SMAD3 reporter, GFP fluorescence, 18 h; TGF-beta stimulated, 500 pg/mL final; further: nearly all actives have a fitted effect of over 65% in size
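TGF-beta reporter screen: HEPG2 CAGA-GFP, 1% FBS, 500 pg/mL TGF-beta final, 18 h; per-cell GFP summed per well; curves fitted and categorized by class.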
TDP1 inh – TDP1 (human) enzyme inhibition; recombinant TDP1, AlphaScreen DNA substrate cleavage; actives 0.28% (n = 350,000); Potency, µM (doses to about 130 µM), hits mostly inhibitors; AID 485290; Q9NUW8; further: nearly all actives have a fitted effect of over 40% in size
Target sequence (Q9NUW8 whole entry, looked up): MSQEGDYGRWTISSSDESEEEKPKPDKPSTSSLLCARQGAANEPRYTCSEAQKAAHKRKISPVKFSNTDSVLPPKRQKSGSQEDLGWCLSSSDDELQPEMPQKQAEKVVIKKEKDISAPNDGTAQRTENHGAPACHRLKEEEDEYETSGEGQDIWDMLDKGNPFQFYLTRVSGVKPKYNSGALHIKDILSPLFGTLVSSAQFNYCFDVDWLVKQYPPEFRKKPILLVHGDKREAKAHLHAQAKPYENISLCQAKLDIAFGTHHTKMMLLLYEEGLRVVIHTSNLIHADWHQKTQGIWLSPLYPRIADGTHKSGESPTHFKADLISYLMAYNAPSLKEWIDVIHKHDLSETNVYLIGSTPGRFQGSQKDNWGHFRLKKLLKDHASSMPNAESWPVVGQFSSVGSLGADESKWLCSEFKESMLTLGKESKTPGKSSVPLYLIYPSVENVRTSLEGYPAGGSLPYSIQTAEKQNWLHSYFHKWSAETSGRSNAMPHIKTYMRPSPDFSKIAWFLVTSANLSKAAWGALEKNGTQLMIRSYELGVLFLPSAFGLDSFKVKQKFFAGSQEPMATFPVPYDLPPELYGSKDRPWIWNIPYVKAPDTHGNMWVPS
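Here, a 5' biotin and 3' phosphotyrosine-FITC DNA oligonucleotide reports Tdp1 activity: intact substrate bridges AlphaScreen beads, while cleavage leaves a 3' phosphate and drops signal. All incubations at room temperature.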
IL1B secr inh – inhibitors of inflammasome signaling (IL-1 beta secretion). activity change, % at 57.5 µM. AID 743279. actives 4.7% (n = 360,000). THP-1 LPS/ATP IL-1B secretion, AlphaLISA, 16 h; stronger effect = lower value; in the data active means activity change below about -50%; inconclusive means mostly about -30% to -49%
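THP-1 cells pretreated 1 hr with compounds (up to 57.5 uM final), then stimulated with LPS (250 ng/mL final) plus ATP (1.25 mM final); secreted IL-1B measured by AlphaLISA after 16 hr, decreased signal indicating inhibition.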
HepG2 viability – HepG2 cytotoxicity, counter-screen for TGF-b inhibitors; HepG2 CAGA-GFP viability, ATP luminescence, 18 h; Potency, µM (top dose mostly 46.1 µM), actives largely listed as cytotoxic; actives 0.76% (n = 410,000); AID 588856
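HepG2 CAGA-GFP cells (1000/well, DMEM with 1% FBS) received compound, then TGF-beta at 500 pg/mL final, and were incubated 18 hours at 37 degrees C. Viability was read by CellTiter-Glo luminescence. Media-only wells were set as complete cell-killing and DMSO as no toxicity.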
DT40 TDP1 no CPT – qHTS for Inhibitors of human tyrosyl-DNA phosphodiesterase 1 (TDP1): qHTS in cells in absence of CPT; DT40 Tdp1-/- hTDP1 cells, no CPT, ATP luminescence, 48 h; Potency, µM (highest dose often 46.2 µM), actives largely listed as inhibitors; actives 15% (n = 420,000); AID 686978, 2013; further: nearly all actives have a fitted effect of over 55% in size
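DT40 Tdp1-/-;hTDP1 cells, no CPT (DMSO vehicle only), 400 cells/well; compounds pin-transferred; ≥48 hr, 37 °C; CellTiter-Glo 30 min RT dark, luminescence read.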
Hits are given with their value; 0 = inactive; ? = inconclusive; - = not tested or not shown; ! = a repeat was not active; [ ] = another dose, or the depositor's remark. Sampled rows, rich in hits. Any-hit rate of the full collection: about 19%. Unless noted, the call rests on the fitted dose curve; in most records, active means well fitted curve in the direction sought with a large enough effect; inconclusive means small, poorly fitted or top-dose-only effect, or another doubt; inactive means no such curve, though single readings can be large; an effect the other way counts as inactive or inconclusive.

SMILES	DT40 TDP1 CPT	TGFb SMAD3 inh	TDP1 inh	IL1B secr inh	HepG2 viability	DT40 TDP1 no CPT
COC(=O)C1=C(C)N(Cc2ccccc2)C(=NCCc2c[nH]c3ccccc23)N[C@H]1c1ccccc1	?	?	0	?	10µM	21µM
Cc1cc(C)c2nc(NNC(=O)c3ccc(S(=O)(=O)N4CC(C)CC(C)C4)cc3)sc2c1 (centres undefined)	5.8µM	?	0	0	0	5.8µM
COCCCn1c(=O)c2sccc2n2c(CCCC(=O)NCc3ccc(F)cc3)nnc12	0	0	0	0	0	?
Cc1ccc2cc3cc(C(=O)N4CCN(c5ccccc5)CC4)oc3nc2c1	0	0	0	-	0	?
COc1ccc(F)cc1-c1cc(C(=O)NCc2cc(C(F)(F)F)cc(C(F)(F)F)c2)[nH]n1	18µM	?	-	0	0	?
CCn1c2ccccc2c2cc(N=C3SC(CC(=O)Nc4ccccc4OC)C(=O)N3C)ccc21 (centres undefined)	?	0	0	0	0	26µM
Cc1ccc([N+](=O)[O-])cc1N(CC(=O)Nc1ccc(S(=O)(=O)Nc2cccc(C(F)(F)F)c2)cc1)S(C)(=O)=O	?	0	-	-84	0	18µM
CC(C)[C@@H](C(=O)N1CCCC1)N1C(=O)N2CCc3c([nH]c4ccccc34)[C@@]2(C)C1=O	?	0	-	0	0	?
Cc1ccc(-n2c(=O)c3ccc(C(=O)NCc4ccco4)cc3n(Cc3ccccc3C#N)c2=O)cc1	?	0	0	0	0	?
O=C(CSc1nc2ccccc2s1)Nn1cnnc1	18µM	0	0	0	0	0
Cc1noc(C)c1C(=O)N1CCC2(CCCN(C(=O)Nc3ccccc3)C2)CC1	0	-	-	-	-	0
COc1cc(-c2cc(=O)c3c(O)c(OC)c(OC)cc3o2)cc(OC)c1O	16µM	0	-	0	0	?
O=C1C(O)CC2c3ccccc3CC3(CCCC3)N12 (centres undefined)	?	0	0	0	0	0
COc1cccc(NC(=S)N2CCN(c3ccc([N+](=O)[O-])cc3)CC2)c1	6.51µM	0	0	0	0	10.3µM
COc1ccc(Cl)cc1NC(=O)C[n+]1cccc(C)c1	0	0	-	0	0	?
Cc1ccc(N2C(=O)C3CCC(C)(C2=O)C3(C)C)cc1 (centres undefined)	0	0	-	0	0	0
COc1ccc(NC(=O)CCNC(=O)c2ccccc2Cl)cc1S(=O)(=O)N1CCCCC1	0	0	-	0	0	0
Cn1cc(CCCC(=O)NCc2ccc(F)cc2)c2ccccc21	?	0	0	0	0	21µM!
O=C(Nc1ccc(N2CCOCC2)cc1)C1CCCN(S(=O)(=O)c2ccccc2)C1 (centres undefined)	?	0	0	0	0	?
COC(=O)C1=C(C(=O)OC)[C@@H]2N(C)c3ccc(OC)cc3[C@@]23C[C@@H](C(=O)OC)N(S(=O)(=O)c2cccs2)C3=N1	-	-	0[12.3 µM]	-	-	-
COc1cc2c(NC3CCN(C)CC3)nc(N3CCCN(C)CC3)nc2cc1OCCCN1CCOCC1	7.9µM	10µM	-	-	0	11µM
COc1ccc(COC(=O)c2cc(S(=O)(=O)N3CCCCC3)ccc2N2CCOCC2)cc1	18µM	0	-	0	0	16µM
COc1ccc(NC(=O)CC2NCCNC2=O)c(OC)c1 (centres undefined)	0	0	0	-	0	0
CCc1nnc(NS(=O)(=O)c2ccc(N=Cc3c(C)[nH]n(-c4ccc(C)c(C)c4)c3=O)cc2)s1	2.1µM	0	0	0	7.1µM	8.2µM
CCCCC1=CC2=CC(=O)C(C)(OC(=O)CC)C(=O)C2=CN1Cc1ccc(OC)cc1 (centres undefined)	26µM	?	0[12.3 µM]	0	0	13µM

Screening data (PubChem BioAssay)
